According to PubChem BioAssay (NCATS):
Values joined by “and” are separate entries in the source; they are usually repeats but may differ in a detail not shown here. Equal values may be shown once. Results filed as inconclusive are left out. Active and inactive are the calls of the source. Unless noted, calls follow the shape of the dose curve; as a rule, active = well fitted curve in the direction sought with a large enough effect; inconclusive = small, poorly fitted or top-dose-only effect, or another doubt; inactive = no such curve, though single readings can be large; an effect the other way counts as inactive or inconclusive.

Tests used:
[1] = target: Cytochrome P450 1A2 (Homo sapiens) (UniProt P05177); test: p450-cyp1a2 (AID 410; calls by dose curve; also: potency is read from the fitted curve at half-maximal effect)
In short: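 Read-out is luminescence from luciferin produced by CYP1A2 demethylation of Luciferin-ME (100uM, at Km). Detection reagent stopped the 60 min NADPH-dependent reaction; signals were normalized to 57 uM furafylline.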

[2] = NFAT Signaling Pathway (AID 444; active = well fitted curve in either direction with a large enough effect, not every such curve was filed as active;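 also: carbachol stimulus at about its EC50 of 1 µM final; % is scaled to controls: 0 for no effect and ±100 for the full control effect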); conditions: Jurkat NFAT-bla M1, carbachol, beta-lactamase ratio, 5 h; at 38 µM (top of the series)
In short: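 Jurkat cells carrying an NFAT-driven β-lactamase reporter and co-transfected muscarinic M1 receptor were treated with compound plus carbachol (1 uM final, an EC50 level) for 5 h at 37 °C. CCF4 loading followed for 1 h at RT; 460/530 nm ratio gave %activity.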

[3] = Stat Signaling Pathway (AID 446; active = well fitted curve in either direction with a large enough effect, not every such curve was filed as active;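 also: ME-180 cervical cancer cells given 40 pM IL-6 alongside compound; SIE-controlled beta-lactamase reporter measured as 460/530 nm FRET emission ratio; % is scaled to controls: 0 for no effect and ±100 for the full control effect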); conditions: ME-180 (cervical carcinoma) SIE beta-lactamase reporter, IL-6 stimulated, 5 h; at 38 µM (top of the series)
In short: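 Compound effects on IL-6-induced STAT reporter activity were measured in ME-180 cells. After overnight culture, cells were co-treated with 40 pM IL-6 for 5 hrs before beta-lactamase substrate loading at room temperature.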

[4] = target: Glucocorticoid receptor (Homo sapiens) (UniProt P04150); test: GR-GFP Redistribution (AID 450;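 active = compounds whose dose series gives a full or clear partial fitted curve of increased nuclear translocation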; also: potency is read from the fitted curve at half-maximal effect); conditions: U2OS GR-GFP nuclear translocation, laser cytometry, 2 h
[5] = target: Glucocorticoid receptor (Homo sapiens) (UniProt P04150); test: GR-EFC Redistribution (AID 451; calls by dose curve; also: potency is read from the fitted curve at half-maximal effect); conditions: CHO-K1 GR-EFC translocation, beta-gal luminescence, 2 h
In short: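 CHO-K1 cells stably expressing nuclear-localized β-gal enzyme acceptor and GR fused C-terminally to the enzyme donor fragment; ligand-driven nuclear translocation restores β-gal by complementation. Compounds titrated up to 46 uM final, 2 h at 37 °C; luminescence read.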

[6] = target: Mitogen-activated protein kinase 10 (Mus musculus) (UniProt Q61831); test: JNK3 AlphaScreen Assay (AID 530; active = well fitted curve in either direction with a large enough effect, not every such curve was filed as active;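 also: kinase came from lysate of stimulated human HepG2 cells; potency is read from the fitted curve at half-maximal effect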)
In short: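 Biotinylated GST-cJun(1-79) served as substrate for JNK3 in HepG2 lysates stimulated with IL-1beta and TNF-alpha. ATP was 10 uM final, pH 7.6. Ser73 phosphorylation was quantified by AlphaScreen (680 nm excitation).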

[7] = target: Guanine nucleotide-binding protein G(i) subunit alpha-1 (Homo sapiens) (UniProt P63096); test: qHTS Assay for Inhibitors of RGS12 GoLoco Motif Activity (Green Fluorophore) (AID 879);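 also: 0% = labeled peptide with Gαi1 and full inhibition = labeled peptide alone without protein; negative values mean loss of peptide binding seen as reduced polarization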
In short: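 A drop in FITC polarization marked displacement of the FITC-tagged RGS12 GoLoco peptide (10 nM) from Gαi1 (50 nM). Compounds were incubated 10 min at room temperature in Tris pH 7.5 buffer containing 150 mM NaCl, 0.1 mM GDP and 0.05% NP40; unlabeled peptide titration served as control.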

[8] = target: Cytochrome P450 3A4 (Homo sapiens) (UniProt P08684); test: qHTS Assay for Inhibitors and Substrates of Cytochrome P450 3A4 (AID 884); also: potency is read from the fitted curve at half-maximal effect; nearly all actives have a fitted effect of over 50% in size
In short: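 Luminescent readout of luciferin produced by CYP3A4 (20 nM) dealkylation of Luciferin-PPXE, 25 uM (its KM). NADPH-driven reaction ran 60 min at RT after 10 min compound preincubation; data scaled to 57 uM ketoconazole as 100% inhibition.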

[9] = target: Cytochrome P450 3A4 (Homo sapiens) (UniProt P08684); test: qHTS Assay for Activators of Cytochrome P450 3A4 (AID 885); also: nearly all actives have a fitted effect of over 65% in size
In short: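 CYP3A4 activity: Luciferin-PPXE O-dealkylation, 25uM substrate, 200mM KPO4, RT throughout. Read-out is luciferase luminescence; higher values reflect activation.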

[10] = target: Cytochrome P450 2D6 (Homo sapiens) (UniProt P10635); test: qHTS Assay for Inhibitors and Substrates of Cytochrome P450 2D6 (AID 891); also: potency is read from the fitted curve at half-maximal effect; nearly all actives have a fitted effect of over 60% in size
In short: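 Luminescent read-out of luciferin formed by 5 nM human CYP2D6 demethylating 30 uM Luciferin-ME EGE (Km level) over 60 min at room temperature after NADPH regeneration addition. Data normalized to full inhibition by 1.43 uM quinidine.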

[11] = target: Cytochrome P450 2C19 (Homo sapiens) (UniProt P33261); test: qHTS Assay for Inhibitors and Substrates of Cytochrome P450 2C19 (AID 899); also: potency is read from the fitted curve at half-maximal effect; nearly all actives have a fitted effect of over 60% in size
In short: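 NADPH-dependent conversion of Luciferin-H EGE (10uM, at KM) by 5nM enzyme in 50mM KPO4, 60 min at 37C following 10 min compound preincubation. Stopped with luciferin detection buffer; luminescence read after 20 min.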

[12] = target: Muscarinic acetylcholine receptor M1 (Rattus norvegicus) (UniProt P08482); test: qHTS Assay for Antagonists of Acetylcholine Muscarinic M1 Receptor: Measurement of IP-One Response (AID 944); also: nearly all actives have a fitted effect of over 75% in size
In short: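 Antagonism was measured as loss of carbachol-driven (EC80) IP1 accumulation in CHO cells carrying rat M1, using a homogeneous IP-One TR-FRET kit read at 620 and 665 nm.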

[13] = target: Pyruvate kinase PKM (Homo sapiens) (UniProt P14618); test: qHTS Assay for Activators of Human Muscle Pyruvate Kinase (AID 954; active = well fitted curve in the direction sought with a large enough effect, not every such curve was filed as active;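 also: 0% = uninhibited enzyme and -100% = no enzyme or full thiadiazolimine inhibition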)
In short: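 A coupled luminescent readout tracked ATP made from ADP by purified PKM2. Final conditions included 0.1 nM enzyme, PEP and ADP at 0.5 and 0.1 mM, pH 7.2 imidazole buffer with BSA, and a one-hour room-temperature reaction.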

[14] = target: Pyruvate kinase PKM (Homo sapiens) (UniProt P14618); test: qHTS Assay for Inhibitors of Human Muscle Pyruvate Kinase (AID 958); conditions: purified human PKM enzyme activity
In short: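 Screening used highly purified human pyruvate kinase M2 under submaximal activity, with PEP at its Km and ADP below Km. After an hour at room temperature, ATP was read by luciferase luminescence.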

[15] = target: Pyruvate kinase (Leishmania mexicana) (UniProt Q27686); test: qHTS Validation Assay for Activators of Leishmania Mexicana Pyruvate Kinase (AID 959)
In short: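 Substrate mix (0.5 mM PEP, 0.1 mM ADP, 7 mM MgCl2, 50 mM KCl, pH 7.2 imidazole) received compound by pin tool, then 0.2 nM LmPYK E451W. After 1 h at room temperature, PKLight was added and luminescence measured.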

[16] = target: Alpha-galactosidase A (Homo sapiens) (UniProt P06280); test: Counterscreen for Glucocerebrosidase Inhibitors: qHTS Assay for Human alpha-Galactosidase at pH 4.5 (AID 992); also: 0% is about no effect
In short: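 Citrate buffer pH 4.5, Tween-20 0.005%. Enzyme 2 nM, substrate 80 uM, 20 min RT. Stop pH 10. Fluorescence Ex 365/Em 440. AC50 by Hill fit.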

[17] = target: alpha-glucosidase (Oryza sativa, rice) (UniProt Q653V4); test: Counterscreen for Glucocerebrosidase Inhibitors: qHTS Assay for Rice alpha-Glucosidase at pH 5.0 (AID 997);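 also: 0% = full activity with enzyme and -100% = basal without enzyme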
In short: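 Endpoint fluorogenic assay at pH 5.0: compounds (0.7 nM to 77 uM) titrated against 4 nM rice enzyme and 400 uM 4-MU-alpha-glucoside for 20 min at room temperature; NaOH/glycine stop, read ex 365/em 440 nm, Hill-fitted AC50.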

[18] = target: DNA repair nuclease/redox regulator APEX1 (Homo sapiens) (UniProt P27695); test: qHTS Validation Assay for Inhibitors of the Human Apurinic/apyrimidinic Endonuclease 1 (APE1) (AID 1705;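 also: TAMRA fluorescence gain over two minutes as APE1 cuts a quenched THF abasic duplex; % is scaled to controls: 0 for no effect and ±100 for the full control effect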)
In short: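 Endonuclease activity of human APE1 is followed as dequenching when the enzyme incises a tetrahydrofuran abasic site in a short duplex labelled 5'-TAMRA/3'-BHQ-2 (50 nM final), after 15 min enzyme–compound preincubation at room temperature.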

[19] = qHTS for differential inhibitors of proliferation of Plasmodium falciparum line 7G8 (AID 1815);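 also: potency is read from the fitted curve at half-maximal effect; parasite growth measured after three days of incubation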
[20] = qHTS for differential inhibitors of proliferation of Plasmodium falciparum line GB4 (AID 1816); conditions: Potency: Plasmodium falciparum GB4 proliferation inhibition;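 also: potency is read from the fitted curve at half-maximal effect; parasite growth measured after 72 h incubation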

Sequence of Glucocorticoid receptor (Homo sapiens) (P04150 whole entry, looked up, the tested form may be a part): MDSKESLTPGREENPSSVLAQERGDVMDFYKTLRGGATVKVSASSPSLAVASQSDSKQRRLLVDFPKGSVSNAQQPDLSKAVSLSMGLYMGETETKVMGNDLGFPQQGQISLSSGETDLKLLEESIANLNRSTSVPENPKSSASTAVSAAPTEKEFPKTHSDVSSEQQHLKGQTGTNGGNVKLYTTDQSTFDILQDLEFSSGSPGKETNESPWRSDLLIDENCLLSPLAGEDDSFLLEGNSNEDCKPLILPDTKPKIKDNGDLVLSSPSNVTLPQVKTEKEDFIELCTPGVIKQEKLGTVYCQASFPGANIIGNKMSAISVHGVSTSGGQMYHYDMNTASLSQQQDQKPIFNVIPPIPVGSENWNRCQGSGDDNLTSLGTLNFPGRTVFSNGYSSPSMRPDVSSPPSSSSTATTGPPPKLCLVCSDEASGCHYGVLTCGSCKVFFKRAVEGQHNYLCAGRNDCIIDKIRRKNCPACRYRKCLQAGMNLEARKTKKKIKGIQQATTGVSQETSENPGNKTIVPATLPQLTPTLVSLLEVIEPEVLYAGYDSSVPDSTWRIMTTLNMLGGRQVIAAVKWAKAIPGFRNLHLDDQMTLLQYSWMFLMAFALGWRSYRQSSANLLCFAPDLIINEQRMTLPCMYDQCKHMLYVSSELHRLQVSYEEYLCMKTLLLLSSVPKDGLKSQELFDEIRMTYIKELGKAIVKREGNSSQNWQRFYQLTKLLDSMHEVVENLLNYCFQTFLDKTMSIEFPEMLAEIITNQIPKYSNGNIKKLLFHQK
Sequence of Cytochrome P450 1A2 (Homo sapiens) (P05177 whole entry, looked up): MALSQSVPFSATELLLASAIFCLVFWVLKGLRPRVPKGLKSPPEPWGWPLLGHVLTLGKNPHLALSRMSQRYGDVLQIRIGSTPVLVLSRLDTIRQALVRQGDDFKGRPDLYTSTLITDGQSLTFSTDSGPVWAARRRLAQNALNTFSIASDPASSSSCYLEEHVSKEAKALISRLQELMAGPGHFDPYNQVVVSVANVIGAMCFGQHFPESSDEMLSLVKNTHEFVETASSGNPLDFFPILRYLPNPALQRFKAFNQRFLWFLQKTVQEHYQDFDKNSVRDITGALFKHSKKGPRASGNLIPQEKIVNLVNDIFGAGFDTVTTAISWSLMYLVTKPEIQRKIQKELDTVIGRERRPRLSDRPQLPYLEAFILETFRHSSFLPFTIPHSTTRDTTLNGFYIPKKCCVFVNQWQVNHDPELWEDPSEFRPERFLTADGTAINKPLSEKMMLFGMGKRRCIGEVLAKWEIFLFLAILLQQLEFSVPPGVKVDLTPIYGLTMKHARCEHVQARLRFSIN
Sequence of Pyruvate kinase PKM (Homo sapiens) (P14618 whole entry, looked up): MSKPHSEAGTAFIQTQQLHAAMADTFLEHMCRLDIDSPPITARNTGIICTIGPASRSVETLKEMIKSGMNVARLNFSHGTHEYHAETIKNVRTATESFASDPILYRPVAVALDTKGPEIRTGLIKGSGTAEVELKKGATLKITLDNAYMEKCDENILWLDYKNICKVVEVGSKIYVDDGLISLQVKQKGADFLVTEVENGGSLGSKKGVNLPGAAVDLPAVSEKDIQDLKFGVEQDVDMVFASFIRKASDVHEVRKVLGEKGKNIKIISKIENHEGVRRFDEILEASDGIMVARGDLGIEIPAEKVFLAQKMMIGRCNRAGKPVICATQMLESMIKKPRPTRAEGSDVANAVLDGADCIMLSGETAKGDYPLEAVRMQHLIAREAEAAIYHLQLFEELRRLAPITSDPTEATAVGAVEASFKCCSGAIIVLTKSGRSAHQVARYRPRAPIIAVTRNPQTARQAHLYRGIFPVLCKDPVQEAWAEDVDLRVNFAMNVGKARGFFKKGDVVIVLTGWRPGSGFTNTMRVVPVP
Sequence of Cytochrome P450 3A4 (Homo sapiens) (P08684 whole entry, looked up): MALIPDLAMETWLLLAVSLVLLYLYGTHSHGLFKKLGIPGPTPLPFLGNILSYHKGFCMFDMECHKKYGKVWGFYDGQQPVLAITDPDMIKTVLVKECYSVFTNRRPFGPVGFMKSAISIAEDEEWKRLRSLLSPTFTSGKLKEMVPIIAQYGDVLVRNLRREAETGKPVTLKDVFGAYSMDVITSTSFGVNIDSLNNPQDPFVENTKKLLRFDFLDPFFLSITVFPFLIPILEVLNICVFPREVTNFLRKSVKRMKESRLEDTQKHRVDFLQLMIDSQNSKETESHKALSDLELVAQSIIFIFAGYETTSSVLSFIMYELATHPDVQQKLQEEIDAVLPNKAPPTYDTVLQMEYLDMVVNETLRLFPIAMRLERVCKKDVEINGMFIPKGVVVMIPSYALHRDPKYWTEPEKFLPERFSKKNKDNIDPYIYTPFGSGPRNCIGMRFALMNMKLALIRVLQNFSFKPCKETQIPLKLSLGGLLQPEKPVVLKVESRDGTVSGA
Sequence of DNA repair nuclease/redox regulator APEX1 (Homo sapiens) (P27695 whole entry, looked up): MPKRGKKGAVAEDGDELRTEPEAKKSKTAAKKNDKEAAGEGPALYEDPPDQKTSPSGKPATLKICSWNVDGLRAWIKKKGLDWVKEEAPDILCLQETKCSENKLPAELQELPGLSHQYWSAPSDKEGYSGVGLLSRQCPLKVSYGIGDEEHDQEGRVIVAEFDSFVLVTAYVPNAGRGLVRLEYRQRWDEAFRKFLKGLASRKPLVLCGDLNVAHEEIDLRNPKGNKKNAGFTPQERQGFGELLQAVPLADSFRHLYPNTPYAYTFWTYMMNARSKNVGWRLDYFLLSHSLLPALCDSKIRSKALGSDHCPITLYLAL
Sequence of Alpha-galactosidase A (Homo sapiens) (P06280 whole entry, looked up): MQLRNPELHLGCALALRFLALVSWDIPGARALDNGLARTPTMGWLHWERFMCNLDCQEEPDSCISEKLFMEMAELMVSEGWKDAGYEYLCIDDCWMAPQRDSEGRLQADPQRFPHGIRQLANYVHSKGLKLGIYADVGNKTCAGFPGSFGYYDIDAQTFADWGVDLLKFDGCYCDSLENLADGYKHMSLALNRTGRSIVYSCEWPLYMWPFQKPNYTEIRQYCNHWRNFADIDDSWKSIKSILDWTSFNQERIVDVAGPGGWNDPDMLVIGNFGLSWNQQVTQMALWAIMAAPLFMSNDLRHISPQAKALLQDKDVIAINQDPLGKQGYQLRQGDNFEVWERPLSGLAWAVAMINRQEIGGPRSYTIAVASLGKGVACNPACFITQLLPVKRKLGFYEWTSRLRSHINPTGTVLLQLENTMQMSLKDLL
Sequence of Cytochrome P450 2C19 (Homo sapiens) (P33261 whole entry, looked up): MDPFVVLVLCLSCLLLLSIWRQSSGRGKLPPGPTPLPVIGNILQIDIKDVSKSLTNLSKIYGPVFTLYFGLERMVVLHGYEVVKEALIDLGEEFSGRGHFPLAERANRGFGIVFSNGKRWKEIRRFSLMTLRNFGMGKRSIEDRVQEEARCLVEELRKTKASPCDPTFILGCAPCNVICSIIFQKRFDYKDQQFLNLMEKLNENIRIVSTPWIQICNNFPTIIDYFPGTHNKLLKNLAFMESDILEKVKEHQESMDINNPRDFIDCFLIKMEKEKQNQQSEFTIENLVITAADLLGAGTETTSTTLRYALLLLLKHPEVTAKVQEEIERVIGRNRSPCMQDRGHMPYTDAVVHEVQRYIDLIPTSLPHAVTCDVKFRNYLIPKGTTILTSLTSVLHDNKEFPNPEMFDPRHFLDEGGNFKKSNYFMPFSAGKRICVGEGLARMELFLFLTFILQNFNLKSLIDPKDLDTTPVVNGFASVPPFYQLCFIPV
Sequence of Guanine nucleotide-binding protein G(i) subunit alpha-1 (Homo sapiens) (P63096 whole entry, looked up): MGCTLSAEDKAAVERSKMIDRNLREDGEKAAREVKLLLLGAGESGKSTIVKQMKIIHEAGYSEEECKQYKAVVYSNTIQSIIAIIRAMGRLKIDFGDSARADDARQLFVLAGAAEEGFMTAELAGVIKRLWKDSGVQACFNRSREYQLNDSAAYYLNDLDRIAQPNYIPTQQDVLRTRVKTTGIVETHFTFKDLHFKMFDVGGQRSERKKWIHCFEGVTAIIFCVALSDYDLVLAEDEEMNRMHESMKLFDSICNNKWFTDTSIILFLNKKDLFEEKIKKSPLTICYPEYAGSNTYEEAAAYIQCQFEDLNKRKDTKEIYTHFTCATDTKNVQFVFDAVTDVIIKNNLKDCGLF
Sequence of Cytochrome P450 2D6 (Homo sapiens) (P10635 whole entry, looked up): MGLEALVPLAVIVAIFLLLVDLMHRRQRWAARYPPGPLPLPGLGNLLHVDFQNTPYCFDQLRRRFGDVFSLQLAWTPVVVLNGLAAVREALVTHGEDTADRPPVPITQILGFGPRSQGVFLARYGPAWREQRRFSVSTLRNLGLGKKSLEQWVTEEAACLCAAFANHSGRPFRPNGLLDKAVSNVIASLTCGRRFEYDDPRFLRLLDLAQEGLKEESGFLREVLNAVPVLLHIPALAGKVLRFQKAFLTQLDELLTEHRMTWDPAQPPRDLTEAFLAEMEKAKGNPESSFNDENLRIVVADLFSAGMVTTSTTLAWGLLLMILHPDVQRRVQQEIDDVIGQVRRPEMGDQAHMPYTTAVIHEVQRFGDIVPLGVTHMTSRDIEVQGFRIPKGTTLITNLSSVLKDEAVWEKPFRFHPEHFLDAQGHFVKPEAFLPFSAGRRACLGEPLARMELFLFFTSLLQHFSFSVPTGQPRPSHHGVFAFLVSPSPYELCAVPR
Sequence of Muscarinic acetylcholine receptor M1 (Rattus norvegicus) (P08482 whole entry, looked up): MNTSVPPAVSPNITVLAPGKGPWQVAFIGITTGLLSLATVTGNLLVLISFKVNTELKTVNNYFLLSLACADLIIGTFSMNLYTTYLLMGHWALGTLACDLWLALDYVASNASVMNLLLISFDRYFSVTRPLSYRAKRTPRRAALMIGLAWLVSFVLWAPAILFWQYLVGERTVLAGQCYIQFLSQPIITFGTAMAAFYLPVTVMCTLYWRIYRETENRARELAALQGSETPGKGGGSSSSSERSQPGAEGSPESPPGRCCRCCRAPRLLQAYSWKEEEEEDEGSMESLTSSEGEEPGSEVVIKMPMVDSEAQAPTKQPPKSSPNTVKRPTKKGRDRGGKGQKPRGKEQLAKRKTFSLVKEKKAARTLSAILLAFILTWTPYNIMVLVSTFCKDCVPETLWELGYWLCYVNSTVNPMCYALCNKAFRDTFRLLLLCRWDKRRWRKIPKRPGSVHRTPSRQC

O=Nc1c(-c2c(O)[nH]c3ccccc23)[nH]c2ccccc12
active: Potency [1] 200 nM and 31.6 nM | activity, negative = inhibition [3] -75% | Potency [6] 3.16 µM | Potency [8] 7.94 µM | Potency [10] 31.6 µM | Potency [11] 6.31 µM | Potency [14] 12.6 µM | Potency [19] 1.26 µM | Potency [20] 0.708 µM
inactive: activity change, negative = inhibition [2] -23.6% | Potency [4] > 46 µM | Potency [5] > 46 µM | outcome [7] | Potency [9] | Potency [12] | outcome [13] | Potency [15] | outcome [16] | outcome [17] | Potency [18]
